Laboratory results from publication PMC7862700, “An all-to-all approach to the identification of sequence-specific readers for epigenetic DNA modifications on cytosine”.

Experiments:
Experiment in all cases: DAPPL (digital affinity profiling via proximity ligation, sequencing); 10 mM Tris-HCl pH 7.5, 50 mM NaCl, 1 mM DTT, 4% glycerol, room temperature, 30 min; GST-TFs on glutathione beads, 16-mer random dsDNA library, 0.1% formaldehyde crosslink after washing; high values mean tight binding
FLI1 = target: T1, FLI1 (Homo sapiens, UniProt Q01543 1-452); conditions: protein: recombinant; tags: N-terminal GST; dsDNA, one strand shown
T1 sequence: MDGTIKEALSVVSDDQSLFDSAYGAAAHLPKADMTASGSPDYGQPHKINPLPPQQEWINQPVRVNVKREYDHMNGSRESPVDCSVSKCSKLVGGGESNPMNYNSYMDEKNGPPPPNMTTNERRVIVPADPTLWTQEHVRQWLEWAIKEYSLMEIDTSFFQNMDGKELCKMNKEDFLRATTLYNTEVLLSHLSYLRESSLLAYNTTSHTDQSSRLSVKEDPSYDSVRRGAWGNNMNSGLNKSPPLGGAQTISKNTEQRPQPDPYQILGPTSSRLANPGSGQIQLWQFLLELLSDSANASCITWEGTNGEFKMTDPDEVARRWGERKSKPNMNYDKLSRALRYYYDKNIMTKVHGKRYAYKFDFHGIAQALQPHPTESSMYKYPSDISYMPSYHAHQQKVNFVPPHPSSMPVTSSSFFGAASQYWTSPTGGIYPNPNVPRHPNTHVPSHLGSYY
In short: (§1)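 GST fusions of human transcription factors were expressed in yeast and captured with glutathione beads. Once given DNA barcodes and pooled alongside a tag-only sample, they were incubated for 30 min at room temperature with 200 nmole of a random double-stranded 16-mer DNA library in Tris/NaCl/DTT/glycerol buffer, then washed, crosslinked (0.1% formaldehyde), proximity-ligated, PCR-amplified and sequenced on an Illumina NextSeq500. The binding signal of each hexamer is its read frequency for a factor divided by its frequency for the tag-only sample.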

ELK1 = target: T2, ELK1 (Homo sapiens, UniProt P19419 1-428); conditions: protein: recombinant; tags: N-terminal GST; dsDNA, one strand shown
T2 sequence: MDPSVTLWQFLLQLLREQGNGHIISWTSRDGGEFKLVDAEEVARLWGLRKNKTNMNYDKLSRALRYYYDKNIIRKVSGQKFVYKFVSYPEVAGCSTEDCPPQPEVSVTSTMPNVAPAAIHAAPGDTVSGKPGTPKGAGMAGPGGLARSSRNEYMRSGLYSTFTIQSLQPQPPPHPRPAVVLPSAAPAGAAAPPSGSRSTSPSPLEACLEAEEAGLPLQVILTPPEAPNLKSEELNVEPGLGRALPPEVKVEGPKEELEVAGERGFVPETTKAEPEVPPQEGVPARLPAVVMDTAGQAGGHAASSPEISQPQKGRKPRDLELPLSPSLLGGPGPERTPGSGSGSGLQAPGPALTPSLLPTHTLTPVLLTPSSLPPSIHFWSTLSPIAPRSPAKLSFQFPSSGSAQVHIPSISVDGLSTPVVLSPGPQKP
In short: as §1

GABPA = target: T3, GABPA (Homo sapiens, UniProt Q06546 1-454); conditions: protein: recombinant; tags: N-terminal GST; dsDNA, one strand shown
T3 sequence: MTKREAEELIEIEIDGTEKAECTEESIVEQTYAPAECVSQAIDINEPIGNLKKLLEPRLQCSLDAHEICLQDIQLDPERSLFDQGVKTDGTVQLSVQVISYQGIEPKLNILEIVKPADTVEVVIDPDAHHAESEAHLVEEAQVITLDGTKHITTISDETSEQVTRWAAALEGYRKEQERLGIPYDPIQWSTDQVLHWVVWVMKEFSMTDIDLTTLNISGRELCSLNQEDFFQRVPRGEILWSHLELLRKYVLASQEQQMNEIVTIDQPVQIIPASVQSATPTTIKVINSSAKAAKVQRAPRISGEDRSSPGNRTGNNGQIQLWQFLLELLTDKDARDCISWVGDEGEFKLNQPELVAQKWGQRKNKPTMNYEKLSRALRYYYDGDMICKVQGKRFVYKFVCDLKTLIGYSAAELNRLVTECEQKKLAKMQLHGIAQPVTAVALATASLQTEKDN
In short: as §1

ERG = target: T4, ERG (Homo sapiens, UniProt P11308 1-479); conditions: protein: recombinant; tags: N-terminal GST; dsDNA, one strand shown
T4 sequence: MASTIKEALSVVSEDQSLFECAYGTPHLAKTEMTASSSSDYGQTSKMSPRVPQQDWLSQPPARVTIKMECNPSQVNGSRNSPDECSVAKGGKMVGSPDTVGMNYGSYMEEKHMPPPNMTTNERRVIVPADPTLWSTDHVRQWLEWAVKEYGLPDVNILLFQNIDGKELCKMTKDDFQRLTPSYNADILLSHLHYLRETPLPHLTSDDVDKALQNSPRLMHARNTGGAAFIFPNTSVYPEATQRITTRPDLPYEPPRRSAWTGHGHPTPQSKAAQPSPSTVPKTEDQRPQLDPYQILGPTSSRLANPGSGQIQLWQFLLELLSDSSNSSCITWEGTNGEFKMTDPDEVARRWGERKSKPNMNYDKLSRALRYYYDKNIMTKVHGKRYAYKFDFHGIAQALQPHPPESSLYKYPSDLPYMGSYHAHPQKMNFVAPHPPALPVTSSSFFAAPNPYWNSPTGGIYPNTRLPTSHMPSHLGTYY
In short: as §1

ELF1 = ELF1 (Homo sapiens, UniProt P32519 1-619); conditions: protein: recombinant; tags: N-terminal GST; dsDNA, one strand shown
ELF1, sequence (P32519 whole entry): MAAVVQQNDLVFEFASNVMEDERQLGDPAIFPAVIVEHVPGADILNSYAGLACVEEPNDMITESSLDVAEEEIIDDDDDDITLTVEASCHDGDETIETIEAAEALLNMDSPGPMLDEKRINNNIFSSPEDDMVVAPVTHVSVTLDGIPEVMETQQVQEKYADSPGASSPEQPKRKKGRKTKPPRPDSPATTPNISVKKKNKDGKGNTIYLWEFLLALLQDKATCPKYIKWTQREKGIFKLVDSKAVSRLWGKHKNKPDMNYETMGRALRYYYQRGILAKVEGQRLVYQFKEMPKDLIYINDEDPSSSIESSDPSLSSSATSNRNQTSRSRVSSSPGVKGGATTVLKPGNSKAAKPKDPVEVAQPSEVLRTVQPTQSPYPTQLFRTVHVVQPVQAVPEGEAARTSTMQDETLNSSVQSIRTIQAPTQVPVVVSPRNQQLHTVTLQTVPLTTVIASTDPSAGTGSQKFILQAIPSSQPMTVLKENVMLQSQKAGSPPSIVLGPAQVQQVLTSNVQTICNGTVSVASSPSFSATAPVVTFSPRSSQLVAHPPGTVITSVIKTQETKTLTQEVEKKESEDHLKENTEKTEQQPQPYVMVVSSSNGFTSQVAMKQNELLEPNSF
In short: as §1

EHF = target: T5, EHF (Homo sapiens, UniProt Q9NZC4 1-300); conditions: protein: recombinant; tags: N-terminal GST; dsDNA, one strand shown
T5 sequence: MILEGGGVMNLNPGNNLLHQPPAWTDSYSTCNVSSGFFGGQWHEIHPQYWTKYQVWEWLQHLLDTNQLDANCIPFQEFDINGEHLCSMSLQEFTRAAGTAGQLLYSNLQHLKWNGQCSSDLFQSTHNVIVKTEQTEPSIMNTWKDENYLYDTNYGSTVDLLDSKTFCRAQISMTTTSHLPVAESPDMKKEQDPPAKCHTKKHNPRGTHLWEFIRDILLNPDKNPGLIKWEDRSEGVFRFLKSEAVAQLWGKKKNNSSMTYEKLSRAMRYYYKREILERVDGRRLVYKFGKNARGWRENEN
In short: as §1

SPI1 = SPI1 (Homo sapiens, UniProt P17947 1-270); conditions: protein: recombinant; tags: N-terminal GST; dsDNA, one strand shown
In short: as §1

SPIB = SPIB (Homo sapiens, UniProt Q01892 1-262); conditions: protein: recombinant; tags: N-terminal GST; dsDNA, one strand shown
SPIB, sequence (Q01892 whole entry): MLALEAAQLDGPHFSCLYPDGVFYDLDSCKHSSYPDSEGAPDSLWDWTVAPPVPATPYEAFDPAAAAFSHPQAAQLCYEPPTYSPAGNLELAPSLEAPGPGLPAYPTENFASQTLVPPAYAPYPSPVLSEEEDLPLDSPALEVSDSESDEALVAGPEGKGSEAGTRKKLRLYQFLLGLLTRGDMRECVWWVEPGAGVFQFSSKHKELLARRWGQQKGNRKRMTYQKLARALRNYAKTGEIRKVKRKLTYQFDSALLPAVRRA
In short: as §1

ELK3 = target: T6, ELK3 (Homo sapiens, UniProt P41970 1-407); conditions: protein: recombinant; tags: N-terminal GST; dsDNA, one strand shown
T6 sequence: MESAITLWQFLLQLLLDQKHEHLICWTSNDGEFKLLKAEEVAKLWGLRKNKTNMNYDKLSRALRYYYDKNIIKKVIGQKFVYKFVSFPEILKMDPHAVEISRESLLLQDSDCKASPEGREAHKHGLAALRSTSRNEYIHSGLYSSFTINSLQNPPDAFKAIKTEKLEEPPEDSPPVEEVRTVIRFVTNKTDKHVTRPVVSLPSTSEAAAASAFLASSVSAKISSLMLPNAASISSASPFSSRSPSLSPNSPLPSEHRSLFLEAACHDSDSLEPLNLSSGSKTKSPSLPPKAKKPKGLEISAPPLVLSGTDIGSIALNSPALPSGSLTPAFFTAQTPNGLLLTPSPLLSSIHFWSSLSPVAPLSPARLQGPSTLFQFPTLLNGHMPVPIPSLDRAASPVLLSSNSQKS
In short: as §1

FEV = target: T7, FEV (Homo sapiens, UniProt Q99581 1-238); conditions: protein: recombinant; tags: N-terminal GST; dsDNA, one strand shown
T7 sequence: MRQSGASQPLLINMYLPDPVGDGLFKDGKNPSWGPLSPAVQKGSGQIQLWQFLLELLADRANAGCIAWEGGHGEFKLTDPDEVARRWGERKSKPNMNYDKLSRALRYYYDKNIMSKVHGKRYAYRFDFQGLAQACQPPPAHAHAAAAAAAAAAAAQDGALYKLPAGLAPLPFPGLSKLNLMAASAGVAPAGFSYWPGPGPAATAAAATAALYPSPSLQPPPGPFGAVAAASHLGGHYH
In short: as §1

ETV5 = ETV5 (Homo sapiens, UniProt P41161 1-510); conditions: protein: recombinant; tags: N-terminal GST; dsDNA, one strand shown
ETV5, sequence (P41161 whole entry): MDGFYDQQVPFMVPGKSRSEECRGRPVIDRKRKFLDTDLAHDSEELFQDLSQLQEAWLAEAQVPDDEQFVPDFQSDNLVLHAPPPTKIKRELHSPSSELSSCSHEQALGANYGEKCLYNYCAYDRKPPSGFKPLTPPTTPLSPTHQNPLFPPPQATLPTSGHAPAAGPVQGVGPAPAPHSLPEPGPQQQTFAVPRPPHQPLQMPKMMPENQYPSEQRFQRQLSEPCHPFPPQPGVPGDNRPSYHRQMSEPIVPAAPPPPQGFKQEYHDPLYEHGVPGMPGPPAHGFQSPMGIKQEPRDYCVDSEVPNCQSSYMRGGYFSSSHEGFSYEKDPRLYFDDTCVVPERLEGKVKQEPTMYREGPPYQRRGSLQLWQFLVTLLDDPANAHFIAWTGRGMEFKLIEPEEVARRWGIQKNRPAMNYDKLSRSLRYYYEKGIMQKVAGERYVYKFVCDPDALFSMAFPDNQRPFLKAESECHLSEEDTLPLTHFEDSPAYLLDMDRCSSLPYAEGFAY
In short: as §1

HSF1 = HSF1 (Homo sapiens, UniProt Q00613 1-529); conditions: protein: recombinant; tags: N-terminal GST; chain copies: 3; dsDNA, one strand shown
HSF1, sequence (Q00613 whole entry): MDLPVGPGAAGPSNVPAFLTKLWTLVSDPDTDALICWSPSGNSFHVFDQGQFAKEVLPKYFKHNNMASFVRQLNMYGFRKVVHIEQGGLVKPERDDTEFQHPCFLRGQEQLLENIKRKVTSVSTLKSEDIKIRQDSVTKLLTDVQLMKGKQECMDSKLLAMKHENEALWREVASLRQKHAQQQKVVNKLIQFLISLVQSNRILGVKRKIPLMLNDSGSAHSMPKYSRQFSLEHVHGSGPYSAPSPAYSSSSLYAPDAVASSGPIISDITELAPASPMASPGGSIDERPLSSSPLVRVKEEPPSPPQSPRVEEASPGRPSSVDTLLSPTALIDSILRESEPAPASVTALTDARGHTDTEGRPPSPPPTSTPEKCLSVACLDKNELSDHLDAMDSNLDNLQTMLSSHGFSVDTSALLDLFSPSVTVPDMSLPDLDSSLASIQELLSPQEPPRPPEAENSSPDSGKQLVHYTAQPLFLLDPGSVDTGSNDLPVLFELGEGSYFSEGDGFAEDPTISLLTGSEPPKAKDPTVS
In short: as §1

SPIC = target: T8, SPIC (Homo sapiens, UniProt Q8N5J4 1-248); conditions: protein: recombinant; tags: N-terminal GST; dsDNA, one strand shown
T8 sequence: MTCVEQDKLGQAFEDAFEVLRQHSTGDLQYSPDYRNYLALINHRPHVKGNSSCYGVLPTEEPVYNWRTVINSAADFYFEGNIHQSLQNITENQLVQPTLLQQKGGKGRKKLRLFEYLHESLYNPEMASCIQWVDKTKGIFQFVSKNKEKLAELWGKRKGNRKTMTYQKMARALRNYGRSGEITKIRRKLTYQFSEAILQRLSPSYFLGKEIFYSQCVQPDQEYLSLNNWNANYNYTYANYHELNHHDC
In short: as §1

ELF4 = ELF4 (Homo sapiens, UniProt Q99607 1-663); conditions: protein: recombinant; tags: N-terminal GST; dsDNA, one strand shown
ELF4, sequence (Q99607 whole entry): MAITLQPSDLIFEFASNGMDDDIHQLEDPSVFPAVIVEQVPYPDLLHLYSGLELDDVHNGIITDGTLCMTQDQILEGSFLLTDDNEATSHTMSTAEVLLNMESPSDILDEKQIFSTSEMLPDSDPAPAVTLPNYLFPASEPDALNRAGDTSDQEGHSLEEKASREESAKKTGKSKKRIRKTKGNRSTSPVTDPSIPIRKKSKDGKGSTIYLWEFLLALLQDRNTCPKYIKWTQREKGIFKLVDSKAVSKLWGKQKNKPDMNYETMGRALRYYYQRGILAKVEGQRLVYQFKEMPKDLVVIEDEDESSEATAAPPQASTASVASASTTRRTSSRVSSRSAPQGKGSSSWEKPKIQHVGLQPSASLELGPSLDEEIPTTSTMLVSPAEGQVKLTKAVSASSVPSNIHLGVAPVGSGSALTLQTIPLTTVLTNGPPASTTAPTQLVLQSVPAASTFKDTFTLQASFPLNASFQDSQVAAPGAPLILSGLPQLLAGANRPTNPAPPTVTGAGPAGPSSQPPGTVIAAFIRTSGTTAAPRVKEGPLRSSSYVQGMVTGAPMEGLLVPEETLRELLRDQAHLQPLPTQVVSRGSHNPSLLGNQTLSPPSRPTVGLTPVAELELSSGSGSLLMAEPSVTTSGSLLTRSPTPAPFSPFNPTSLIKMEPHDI
In short: as §1

ELK4 = target: T9, ELK4 (Homo sapiens, UniProt P28324-2 1-405); conditions: protein: recombinant; tags: N-terminal GST; dsDNA, one strand shown
T9 sequence: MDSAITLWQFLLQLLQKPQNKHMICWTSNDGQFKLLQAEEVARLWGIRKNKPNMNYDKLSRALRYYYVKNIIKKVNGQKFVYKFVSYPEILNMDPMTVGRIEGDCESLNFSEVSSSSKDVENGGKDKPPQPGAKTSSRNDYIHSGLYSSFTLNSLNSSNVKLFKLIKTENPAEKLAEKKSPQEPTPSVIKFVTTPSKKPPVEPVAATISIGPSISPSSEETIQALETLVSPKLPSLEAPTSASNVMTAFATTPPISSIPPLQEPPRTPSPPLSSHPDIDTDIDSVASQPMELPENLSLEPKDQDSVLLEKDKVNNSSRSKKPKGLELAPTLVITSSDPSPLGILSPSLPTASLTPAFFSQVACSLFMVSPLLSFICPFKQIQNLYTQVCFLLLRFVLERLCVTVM
In short: as §1

ETV2 = target: T10, ETV2 (Homo sapiens, UniProt O00321 1-342); conditions: protein: recombinant; tags: N-terminal GST; dsDNA, one strand shown
T10 sequence: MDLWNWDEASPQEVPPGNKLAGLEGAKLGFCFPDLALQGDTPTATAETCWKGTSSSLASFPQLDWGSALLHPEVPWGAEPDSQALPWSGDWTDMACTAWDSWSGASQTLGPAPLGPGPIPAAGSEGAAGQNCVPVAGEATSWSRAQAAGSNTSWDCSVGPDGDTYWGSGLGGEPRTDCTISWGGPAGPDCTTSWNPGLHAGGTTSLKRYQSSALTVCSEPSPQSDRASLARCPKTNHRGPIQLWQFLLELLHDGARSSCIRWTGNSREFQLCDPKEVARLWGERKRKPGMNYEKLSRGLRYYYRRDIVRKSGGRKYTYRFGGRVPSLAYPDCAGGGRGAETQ
In short: as §1

ELF3 = target: T11, ELF3 (Homo sapiens, UniProt P78545 1-371); conditions: protein: recombinant; tags: N-terminal GST; dsDNA, one strand shown
T11 sequence: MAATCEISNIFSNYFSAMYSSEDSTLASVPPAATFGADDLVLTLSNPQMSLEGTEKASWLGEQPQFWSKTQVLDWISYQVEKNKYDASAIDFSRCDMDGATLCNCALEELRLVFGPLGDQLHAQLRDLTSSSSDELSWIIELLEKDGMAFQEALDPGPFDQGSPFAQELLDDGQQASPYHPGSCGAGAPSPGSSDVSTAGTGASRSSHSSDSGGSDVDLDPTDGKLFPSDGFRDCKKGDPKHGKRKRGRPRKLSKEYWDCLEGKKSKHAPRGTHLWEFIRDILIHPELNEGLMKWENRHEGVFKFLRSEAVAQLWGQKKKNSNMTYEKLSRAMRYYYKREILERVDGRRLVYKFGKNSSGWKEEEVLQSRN
In short: as §1

CRX = CRX (Homo sapiens, UniProt O43186 1-299); conditions: protein: recombinant; tags: N-terminal GST; dsDNA, one strand shown
CRX, sequence (O43186 whole entry): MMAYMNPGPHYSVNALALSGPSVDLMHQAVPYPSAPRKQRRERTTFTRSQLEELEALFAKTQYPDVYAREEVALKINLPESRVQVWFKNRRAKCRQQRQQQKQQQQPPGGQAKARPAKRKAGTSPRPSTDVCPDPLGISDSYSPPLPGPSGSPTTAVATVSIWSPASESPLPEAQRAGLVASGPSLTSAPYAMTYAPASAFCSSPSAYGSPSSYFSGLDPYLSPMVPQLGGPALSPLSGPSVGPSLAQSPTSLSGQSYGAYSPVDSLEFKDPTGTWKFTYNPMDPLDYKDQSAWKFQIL
In short: as §1

ETV1 = ETV1 (Homo sapiens, UniProt P50549 1-477); conditions: protein: recombinant; tags: N-terminal GST; dsDNA, one strand shown
ETV1, sequence (P50549 whole entry): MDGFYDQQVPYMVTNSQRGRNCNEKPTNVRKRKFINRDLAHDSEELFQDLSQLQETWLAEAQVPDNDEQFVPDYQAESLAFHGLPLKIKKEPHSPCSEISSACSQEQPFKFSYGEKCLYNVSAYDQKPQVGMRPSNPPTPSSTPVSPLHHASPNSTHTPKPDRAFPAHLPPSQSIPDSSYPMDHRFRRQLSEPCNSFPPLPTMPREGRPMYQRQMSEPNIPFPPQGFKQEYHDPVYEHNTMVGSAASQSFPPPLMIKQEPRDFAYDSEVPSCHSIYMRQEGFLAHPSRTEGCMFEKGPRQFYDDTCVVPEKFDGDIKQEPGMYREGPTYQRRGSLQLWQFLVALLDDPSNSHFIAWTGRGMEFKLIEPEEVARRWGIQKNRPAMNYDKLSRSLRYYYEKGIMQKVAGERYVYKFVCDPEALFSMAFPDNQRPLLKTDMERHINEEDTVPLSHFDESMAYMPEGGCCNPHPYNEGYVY
In short: as §1

With ATTGCT as the sequence, how does the binding signal (FLI1) read?
Its binding signal is 1.24 fold enrichment (6-mer frequency, TF over GST control).

What about the binding signal (ELK1) of the same sequence?
The binding signal was 1.19 fold enrichment (6-mer frequency, TF over GST control).

And the binding signal (GABPA)?
Its binding signal is 1.27 fold enrichment (6-mer frequency, TF over GST control).

What about the binding signal (ERG) of the same sequence?
The binding signal was 1.25 fold enrichment (6-mer frequency, TF over GST control).

And the binding signal (ELF1)?
Its binding signal is 1.24 fold enrichment (6-mer frequency, TF over GST control).

What about the binding signal (EHF) of the same sequence?
Its binding signal is 1.31 fold enrichment (6-mer frequency, TF over GST control).

What about the binding signal (SPI1) of the same sequence?
The binding signal was 1.1 fold enrichment (6-mer frequency, TF over GST control).

And the binding signal (SPIB)?
Its binding signal is 1.3 fold enrichment (6-mer frequency, TF over GST control).

And the binding signal (ELK3)?
The binding signal was 1.22 fold enrichment (6-mer frequency, TF over GST control).

And the binding signal (FEV)?
The binding signal was 1.22 fold enrichment (6-mer frequency, TF over GST control).

What about the binding signal (ETV5) of the same sequence?
Its binding signal is 1.16 fold enrichment (6-mer frequency, TF over GST control).

What about the binding signal (HSF1) of the same sequence?
Its binding signal is 1.14 fold enrichment (6-mer frequency, TF over GST control).

What about the binding signal (SPIC) of the same sequence?
Its binding signal is 1.32 fold enrichment (6-mer frequency, TF over GST control).

What about the binding signal (ELF4) of the same sequence?
The binding signal was 1.19 fold enrichment (6-mer frequency, TF over GST control).

And the binding signal (ELK4)?
The binding signal was 1.16 fold enrichment (6-mer frequency, TF over GST control).

What about the binding signal (ETV2) of the same sequence?
The binding signal was 1.22 fold enrichment (6-mer frequency, TF over GST control).

What about the binding signal (ELF3) of the same sequence?
Its binding signal is 1.28 fold enrichment (6-mer frequency, TF over GST control).

What about the binding signal (CRX) of the same sequence?
The binding signal was 1.17 fold enrichment (6-mer frequency, TF over GST control).

What about the binding signal (ETV1) of the same sequence?
The binding signal was 1.27 fold enrichment (6-mer frequency, TF over GST control).
